High-throughput results deposited in PubChem BioAssay by several laboratories.
LANA-H2A inh: blockers of LANA interaction with H2A/H2B – biochemical, FP readout, HTS, primary screen. 320,000 tested, 0.6% active. Protein LANA1 (Human herpesvirus 8 type P (isolate GK18)), Q9QR71. cell-free LANA-H2A/H2B peptide, fluorescence polarization. inhibition, % (concentration not given with the values). AID 2629, 2010; in the data active means inhibition mostly above about 10%, no sharp cut-off; inactive means mostly below about 6.7%
PRMT1 inh: PRMT1 methyltransferase inhibitors, primary screen, biochemical, fluorescence polarization. Protein arginine N-methyltransferase 1 (Homo sapiens), Q99873. recombinant PRMT1, activity-based probe fluorescence polarization. inhibition, % at 2.79 µM. 370,000 tested, 1.3% active. AID 652257, 2013;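 active means inhibition above about 21% made by adding two undisclosed values, limit read from the data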
Target sequence (Q99873 whole entry, looked up): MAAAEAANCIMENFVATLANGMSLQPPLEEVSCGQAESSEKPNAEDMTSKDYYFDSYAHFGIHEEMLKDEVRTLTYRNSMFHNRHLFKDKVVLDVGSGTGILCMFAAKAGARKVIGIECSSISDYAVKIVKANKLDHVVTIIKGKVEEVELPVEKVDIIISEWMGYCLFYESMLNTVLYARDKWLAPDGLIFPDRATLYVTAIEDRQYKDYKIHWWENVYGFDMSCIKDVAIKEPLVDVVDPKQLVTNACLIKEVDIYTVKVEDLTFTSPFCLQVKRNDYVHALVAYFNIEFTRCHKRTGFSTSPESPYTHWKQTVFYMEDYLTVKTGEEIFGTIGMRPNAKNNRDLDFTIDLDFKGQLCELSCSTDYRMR
rCAG binder: binders of r(CAG) RNA repeats, primary screen, biochemical, fluorescence; r(CAG) RNA repeat, TO-PRO-1 dye displacement fluorescence; inhibition, % at 3 µM; 370,000 tested, 1.3% active;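 active means inhibition above the plate cutoff, the mean of all test compounds on that plate plus 3 SD, cut at about 35% in these data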;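 further: higher means more dye released from RNA so lower well fluorescence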
ALR H2O2 inh: inhibitors of human ALR sulfhydryl oxidase, primary screen, biochemical, H2O2 detection, HRP-luminol luminescence, single point; FAD-linked sulfhydryl oxidase ALR (Homo sapiens), P55789; AID 485317, 2010; inhibition, % (no concentration beside the values); 290,000 tested, 3.8% active; purified ALR, DTT oxidation;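 active means mean replicate inhibition above about 79%, with every replicate also reaching it, limit read from the data; inconclusive means only one of the two criteria met; inactive means mean below limit and not every replicate reaching it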
Target sequence (P55789 whole entry, looked up): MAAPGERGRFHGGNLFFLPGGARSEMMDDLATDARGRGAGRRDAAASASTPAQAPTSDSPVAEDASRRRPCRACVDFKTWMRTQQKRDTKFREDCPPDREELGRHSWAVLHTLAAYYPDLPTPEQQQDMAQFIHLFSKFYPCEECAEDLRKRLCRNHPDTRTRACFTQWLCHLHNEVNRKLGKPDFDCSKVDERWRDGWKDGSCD
ABHD5 PLIN5 PPI: ABHD5-PLIN5 interaction inhibitors, primary screen, cell lysate, split luciferase complementation, luminescence | Split G. princeps luciferase complementation, 4 h | inhibition, % at 4 µM | AID 602281, 2012 | Perilipin-5 (Homo sapiens) + 1-acylglycerol-3-phosphate O-acyltransferase ABHD5 (Homo … | 360,000 tested, 0.78% active;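 active means inhibition above the mean inhibition across every tested compound plus 3 SD, cut at about 22% in these data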
Rtt109 Vps75: inhibitors of C. albicans Rtt109/Vps75 HAT, primary screen, biochemical, ThioGlo CoA-SH fluorescence, plate reader | purified Rtt109/Vps75, 4 h | inhibition, % at 34.9 µM | 330,000 tested, 0.16% active | AID 540336, 2011;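 active means inhibition of at least 50% in every replicate; inconclusive means best replicate reaches 50% inhibition but some replicates fall short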
ABHD5 PLIN5 conf: ABHD5-PLIN5 interaction inhibitors, confirmation, biochemical, luminescence; shares compounds with ABHD5 PLIN5 PPI; inhibition, % at 4 µM; 2,200 tested, 67% active; in the data active means inhibition above about 23%
HNF4 counter: HNF4 dimerization inhibitors, counter-screen for ABHD5-PLIN5 interaction inhibitor project, biochemical, split-luciferase complementation, luminescence. shares compounds with ABHD5 PLIN5 PPI. inhibition, % at 4 µM. 2,200 tested, 77% active;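 active means mean inhibition across replicate wells exceeding the computed hit threshold, cut at about 13% in these data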;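 further: light from luciferase halves that rejoin when HNF4 fusion proteins dimerize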
Hits are given with their value; n = inactive; u = inconclusive; x = not tested or not shown. Only some compounds are listed: those with a hit (about 5.9% of all), similar ones and a draw of the others.

SMILES	LANA-H2A inh	PRMT1 inh	rCAG binder	ALR H2O2 inh	ABHD5 PLIN5 PPI	Rtt109 Vps75	ABHD5 PLIN5 conf	HNF4 counter
O=C(O)c1ccc(NC(=O)c2cn(-c3ccccc3)nc2-c2ccccc2)cc1	n	n	n	n	n	n	x	x
CC(C)C1OC(CCc2ccccc2)Cc2[nH][nH]c(=O)c21 (stereo not drawn)	x	n	n	x	n	x	x	x
O=C1ON=C(c2ccccc2)/C1=C/c1ccc(-c2ccccc2[N+](=O)[O-])o1	n	n	n	n	34.9	n	102.3	106.7
Cc1cc(C(=O)Nc2ccccc2C(=O)O)ccc1NC(=O)COc1ccccc1Cl	n	n	n	n	n	n	x	x
NS(=O)(=O)c1ccc(Oc2ccc(S(N)(=O)=O)cc2)cc1	n	n	n	n	n	n	x	x
O=C(NCCO)C1(C(=O)C2CC2)CC(c2ccccn2)=NO1 (stereo not drawn)	x	n	n	x	x	x	x	x
COc1ccc(C=C(C(=O)c2ccccc2)C(=O)c2ccccc2)cc1	x	n	n	x	60	x	61	56
COC(=O)c1ccccc1NC(=O)CSc1nccn1C	n	n	n	n	n	n	x	x
O=C(/C=C/c1c(F)cccc1Cl)c1ccc(F)cc1	n	n	n	n	31	n	95	91
O=S(=O)(c1ccccc1)N1CCN(Cc2c(O)ccc3ccccc23)CC1	n	n	n	n	28.1	n	38.7	81.4
CC(=O)Nc1ccc(OCc2cn(CC(=O)c3ccc(O)cc3)nn2)cc1	x	n	n	x	68.1	x	83.1	52.6
Cc1ccc(CNC(=O)C(Cc2ccccc2)NS(=O)(=O)c2ccc3c(c2)CCC(=O)N3)cc1 (stereo not drawn)	n	n	n	n	n	n	x	x
COc1cccc(NC(=O)CN2C(=O)NC3(CCCc4ccccc43)C2=O)c1 (stereo not drawn)	x	n	n	x	92	n	n	n
CCCCCCCCCCCCCCCC[n+]1cccc2ccccc21	n	n	n	n	35	n	n	n
O=C(C(O)c1ccccc1)N1CCN(S(=O)(=O)c2ccc(C(F)(F)F)cc2)CC1 (stereo not drawn)	x	n	n	x	n	x	x	x
COC(=O)C1=C(C)N(Cc2ccc(F)cc2)C(=S)NC1c1ccc(F)cc1 (stereo not drawn)	x	n	n	x	x	x	x	x
CCC[C@@H](CN1CCC[C@H]1CN1C(N)=NC[C@@H]1Cc1ccccc1)N1C[C@@H](Cc2ccccc2)N(CCc2ccc(Cl)c(Cl)c2)C1=N	n	n	n	n	29	n	n	n
Cc1cccc(OCCNc2cc(N3CCN(CCO)CC3)ccc2[N+](=O)[O-])c1	n	n	n	n	27.4	u	n	n
Cn1cccc1/C=C1\Cc2ccccc2C1=O	n	n	n	n	n	n	x	x
Cc1ccc(O)c(-c2cc(C(=O)Nc3ccc(S(=O)(=O)N4CC(C)OC(C)C4)cc3)[nH]n2)c1 (stereo not drawn)	n	n	n	n	n	n	x	x
Cc1sc2nc(CSCC(=O)Nc3c(F)cccc3F)[nH]c(=O)c2c1C	n	n	n	n	n	n	x	x
Cc1cnc(C(=O)OCC(=O)Nc2ncc(Cl)cc2Cl)cn1	n	n	n	x	n	n	x	x
CC(=O)c1ccc(OCc2cn(CC(=O)c3ccc(O)cc3)nn2)cc1	x	n	n	x	23.5	n	n	23.7
O=C(N/N=C/c1ccccc1)NC1CCCCC1	n	n	n	n	n	n	x	x
CC1=NNC(=O)/C1=C\c1cn(-c2ccccc2)nc1-c1ccc(Cl)cc1	n	n	n	n	32.0	n	56.2	91.2
SMILES	LANA-H2A inh	PRMT1 inh	rCAG binder	ALR H2O2 inh	ABHD5 PLIN5 PPI	Rtt109 Vps75	ABHD5 PLIN5 conf	HNF4 counter
O=c1ccc2ccccc2c2ccccc12	x	n	n	x	87	x	97	104
CC(=O)Oc1ccccc1C(=O)C=Cc1cccc([N+](=O)[O-])c1	x	n	n	x	99	n	104	109
CCOC(=O)N1CCN(C(=O)CSc2nnc(-c3ccc(C)c(C)c3)o2)CC1	n	n	n	x	n	n	x	x
O=C(/C=C/c1cccc([N+](=O)[O-])c1)c1cccs1	n	n	n	n	74	n	97	102
O=[N+]([O-])c1ccc(Sc2ccncn2)c([N+](=O)[O-])c1	x	n	n	x	29	x	41	41
COc1ccc(OC)c(S(=O)(=O)N2CCCC(c3noc(-c4ccc(C)cc4)n3)C2)c1 (stereo not drawn)	x	n	n	x	x	x	x	x
Cc1cccc(N2CCN(S(=O)(=O)c3ccc(-c4ccc(=O)[nH]n4)o3)CC2)c1C	n	n	n	n	n	n	x	x
Cc1nnsc1SCCNC(=O)c1c(F)cccc1F	n	n	n	n	n	n	x	x
CCOC(=O)N1CCN(C(=O)C[C@H]2C(=O)N(Cc3ccc(OC)cc3)C3=CCCCC[C@@]32C(=O)OC)CC1	x	n	n	x	x	x	x	x
CCCCCCCCCCCCN1CCSCCS1(=O)=O	x	n	n	x	x	x	x	x
Cc1ccc(C(=O)Nc2ccc3c(c2)OCCO3)c(Cl)c1	n	n	n	n	n	n	x	x
COc1ccc(/C=C/C(=O)c2ccc(Cl)s2)cc1O	n	n	n	n	42.0	n	54.5	42.7
O=C(NNC(=O)c1ccccc1O)c1ccc(S(=O)(=O)Nc2ccccc2)cc1	n	n	n	n	n	n	x	x
N=C1C=CC(=C(c2ccc(N)cc2)c2ccc(N)cc2)C=C1	x	n	n	x	33.8	n	56.1	59.5
CCC1(C(=O)OC)NC(c2ccco2)C2C(=O)N(c3ccccc3)C(=O)C21 (stereo not drawn)	n	n	n	x	24.6	n	n	12.7
COc1ccc(/C=C/C(=O)c2c(O)c(OC)c3occc3c2OC)cc1	x	n	n	x	49.3	n	78.9	65.0
CCN(CC)C(=O)[C@H]1C[C@H](CC(=O)NCCc2ccccn2)C(=O)N2CCc3c([nH]c4cc(-c5ccco5)ccc34)[C@]12C	x	n	n	x	24	n	n	n
O=C(CCC(=O)OCC(=O)c1cccc([N+](=O)[O-])c1)Nc1cccc(Cl)c1Cl	n	n	n	n	n	n	x	x
O=C(O)/C=C/C(=O)c1c(-c2ccccc2)[nH]c2ccccc12	n	n	n	98	62	n	96	94
